Source: PubChem (National Center for Advancing Translational Sciences (NCATS))
Hits are enriched below; roughly 8.9% of the tested compounds scored in any of these assays.
KB-V1 cytotox: KB-V1 MDR subline cytotoxicity. KB-V1 MDR cells viability, CellTiter-Glo, 72 h. Potency, µM (top dose mostly 46.1 µM), actives largely listed as cytotoxic. hit rate 3.4% among 400,000. AID 1347076; further: nearly all actives have a fitted effect of over 60% in size
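KB-V1 cells (P-gp-expressing MDR subline of KB-3-1) in phenol-red-free DMEM with 10% FBS were exposed to library compounds over a concentration series for 72 h at 37 degrees C. Viability read by CellTiter-Glo luminescence; concentration-effect curves fitted after normalization.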
KB-3-1 cytotox: KB-3-1 parental cell cytotoxicity | Potency, µM (highest dose often 46.1 µM), usual class: cytotoxic | hit rate 1.4% among 400,000 | KB-3-1 viability, CellTiter-Glo ATP luminescence, 72 h; further: nearly all actives have a fitted effect of over 60% in size
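Parental KB-3-1 viability, qHTS format: 72 h compound exposure, 37 °C; CellTiter-Glo; media-only wells and DMSO plates as controls; concentration-effect fits on corrected data.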
DRD3 antagonist: blocks the human D3 dopamine receptor. D3R cells, DiscoveRx beta-arrestin luminescence, antagonist mode; active compounds read low. max response, negative = inhibition, %. hit rate 2.5% among 360,000; in the data active means max response below about -50%; inconclusive means no clear call, values can overlap the other calls
Target sequence (P35462 whole entry, looked up): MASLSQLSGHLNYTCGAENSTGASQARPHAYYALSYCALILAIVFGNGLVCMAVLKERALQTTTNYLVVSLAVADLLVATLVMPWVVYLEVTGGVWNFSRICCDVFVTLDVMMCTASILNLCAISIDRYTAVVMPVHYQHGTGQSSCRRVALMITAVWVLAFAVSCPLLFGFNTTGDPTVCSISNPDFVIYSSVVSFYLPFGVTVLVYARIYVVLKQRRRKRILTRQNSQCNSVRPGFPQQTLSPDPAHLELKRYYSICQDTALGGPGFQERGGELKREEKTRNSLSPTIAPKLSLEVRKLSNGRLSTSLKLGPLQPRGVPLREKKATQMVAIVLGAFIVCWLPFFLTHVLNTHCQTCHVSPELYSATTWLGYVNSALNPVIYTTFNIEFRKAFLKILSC
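Cells expressing the human receptor were seeded at 1500 cells/well, incubated overnight at 37 degrees C in 5% CO2, then exposed to library compounds with dopamine controls for 90 minutes at 37 degrees C before luminescent detection.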
SW480 rerep: induces DNA re-replication in SW480 colon adenocarcinoma cells; SW480 DNA re-replication, Hoechst DNA content imaging, 48 h; hit rate 1.8% among 340,000; Potency, µM (top dose mostly 46.1 µM), most hits filed as activators; further: nearly all actives have a fitted effect of over 55% in size
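Quantitative HTS format with DMSO vehicle controls; 48 hr drug incubation at 37 C, then 40 min Hoechst staining and scanning imager measurement at 405 nm excitation.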
D3 ag: agonists of human D3 dopamine receptor. P35462. D3R DiscoveRx beta-arrestin cells, luminescence, 90 min. max activation, %. hit rate 0.58% among 410,000; in the data active means max activation above about 30%
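Agonist-mode cell screen: cells plated at 1500/well and incubated overnight at 37 °C, then exposed to library compounds for 90 min at 37 °C. Detection reagent was added for 30–60 min at room temperature, and luminescence was read.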
MCF10A rerep: inducers of DNA re-replication in MCF 10A breast cells; MCF 10A DNA re-replication, Hoechst nuclear intensity, 48 h; Potency, µM (series often up to 46.1 µM), hits mostly activators; hit rate 2.9% among 350,000; AID 624296; further: nearly all actives have a fitted effect of over 50% in size
A number is an active result; 0 = inactive; ? = inconclusive; - = not tested or not shown; ! = not active in a repeat. Unless noted, the call rests on the fitted dose curve; in most records, active means well fitted curve in the direction sought with a large enough effect; inconclusive means small, poorly fitted or top-dose-only effect, or another doubt; inactive means no such curve, though single readings can be large; an effect the other way counts as inactive or inconclusive.

SMILES	KB-V1 cytotox	KB-3-1 cytotox	DRD3 antagonist	SW480 rerep	D3 ag	MCF10A rerep
N=c1oc2ccccc2cc1C(=O)Nc1ccccc1	0	0	0	0	0	0
O=C(CSc1ccc(-c2ccncc2)nn1)N1CCN(c2ccccc2)CC1	15µM	0	0	0	0	0
COc1ccc(NC(=S)NC(NC(=O)C(C)C)C(Cl)(Cl)Cl)c([N+](=O)[O-])c1 (centres undefined)	0	0	-69.4	?	0	0
O=C(/C=C/c1cccc(O)c1)c1cccnc1	?	0	0	?	0	21µM
Cc1nc(C)c(CCNS(=O)(=O)c2ccc(C)c(C)c2)s1	21µM	?	-	-	0	-
COc1ccccc1C(O)c1ncc(-c2cccc3ccccc23)[nH]1 (centres undefined)	0	0	-57	-	0	-
CCC(C)(C)C1CCC(=NNC(=S)Nc2cccnc2)CC1 (centres undefined)	0	0	-64.5	?	0	0
Cc1cc(C)nc(Sc2nc(C)nc3c2oc2ccccc23)n1	?	21µM	0	?	0	?
O=C(c1ccc2c(=O)n(Cc3ccco3)c(=S)[nH]c2c1)N1CCN(c2ccccc2)CC1	0	0	-50	0	0	0
Nc1cc(N2CCCC2)c(Cl)cc1[N+](=O)[O-]	8.2µM	?	0	0	0	0
CCCOc1ccc(C2CC(=O)Nc3c2c(=O)n(C)c(=O)n3C)cc1OC (centres undefined)	0	0	-	-	0	-
CCc1ccc(NC(=O)c2ccc(F)c(S(=O)(=O)N3CCN(c4cc(C)ccc4C)CC3)c2)cc1	-	-	-	-	0	-
O=C(Nc1nnc(-c2ccccc2SCc2ccccc2)s1)Nc1ccccc1F	0	0	0	3.7µM	0	0
COc1ccc(C2CC(=O)Oc3cc(C)c(Cl)c(C)c32)cc1 (centres undefined)	0	0	?	0	0	18µM
CCOC(=O)/C(=N\Nc1ccc(Cl)cc1)c1csc(Nc2ccccc2)n1	0	0	0	?	0	4µM
Cc1ccc(N(Cc2cc(=O)[nH]c3ccccc23)C(=O)CCl)c(C)c1	?	18µM	0	23µM	0	?
N#CC1=C(N)OC2=C(CN(Cc3ccccc3)C/C2=C\c2cccnc2)C1c1cccnc1 (centres undefined)	0	0	0	0	0	0
O=S1(=O)N=C(Oc2ccccc2Br)c2ccccc21	0	0	-	-	-	-
CCC(=O)N1c2nc(C(C)C)nn2C2(CCCCC2)[C@@H]2CCCC[C@@H]21	-	-	-	-	0	-
c1ccc(-c2n[nH]c(-c3ccccc3)c2-c2nc3ccccc3[nH]2)cc1	0	0	-56.4	0	0	0
O=C1C2C3C=CC(C4CC34)C2C(=O)N1/N=C/c1ccc(-c2ccc([N+](=O)[O-])cc2)o1 (centres undefined)	0	0	0	?	0	0
CCCCCCc1cc2cc(S(=O)(=O)c3ccc(Cl)cc3)c(=O)oc2cc1O	0	?	0	21µM	0	?
CCOc1ccc(-n2nc(CO)c(C(=O)NCc3ccc(Cl)cc3)n2)cc1	-	-	-	-	0	-
CCOc1ccc2nc(NC(=O)c3nc(SC(C)C)ncc3Cl)sc2c1	?	0	-	-	0	-
O=C(Cc1ccc(F)cc1)NC1CC(=O)N(c2ccccc2)C1 (centres undefined)	-	-	-	-	0	-
SMILES	KB-V1 cytotox	KB-3-1 cytotox	DRD3 antagonist	SW480 rerep	D3 ag	MCF10A rerep
c1ccc2nc(N3CCCC3)c(N3CCCCC3)nc2c1	0	0	0	0	0	21µM
CCOC(=O)c1c(NC(=O)c2ccccc2Cl)sc2c1CCc1ccccc1-2	?	0	0	0	0	16µM
CCOc1ccc(Br)cc1CNCCSc1nnnn1-c1ccccc1	0	0	-	-	0	-
COc1ccc(C(NC(C)=O)c2ccc3cccnc3c2O)cc1OC (centres undefined)	0	?	-	-	-	-
Cc1ccc(OCC(=O)N/N=C/c2cc([N+](=O)[O-])ccc2N2CCCCC2)cc1	0	0	0	0	0	0
CCOC(=O)[C@]12CCC=C1N(Cc1ccccc1)C(=O)[C@H](CC(=O)NCC13CC4CC(CC(C4)C1)C3)C2	?	0	-52.8	-	0	-
COC(=O)c1cccnc1-n1c(=O)c2cccnc2n(CC(=O)Nc2cccc(C)c2)c1=O	0	0	-	-	0	-
ClC(Cl)c1nnc(-c2ccccc2)c(-c2c[nH]c3ccccc23)n1	?	0	0	0	0	25.9µM
O=C1C(=C(c2ccccc2)N2CCOCC2)Cc2ccccc21	?	7.3µM	-125	-	0	-
CCCCn1c(=O)[nH]c(=O)c2c1nc(Cn1ncc(Cl)c(Cl)c1=O)n2CCC	0	2.9µM	-64	?	0	?
CC1CN(C(=O)C2CCCC2)C(C)CN1C(=O)C1CCCC1 (centres undefined)	10µM	0	0	0	0	0
COc1ccc(CCC(=O)Nc2ccc(C)c([N+](=O)[O-])c2)cc1	20.6µM	0	0	0	0	0
Cc1ccc(-n2nc(C)c3c(-c4cccs4)c(C#N)c(N)nc32)cc1	?	0	0	?	0	8.2µM
O=C(CN1C(=O)COc2ccc(S(=O)(=O)Nc3ccccc3)cc21)Nc1cccc(Cl)c1	0	0	-	-	0	-
CCCOC(=O)C[N+](C)(C)CCOC1CC2CCC1(C)C2(C)C (centres undefined)	0	0	0	0	0	0
COc1ccc(CNC(=O)Cn2c(-c3ccccc3)cc(C(C)=O)c2C)cc1OC	?	0	-	-	0	-
COc1ccc([C@H]2CC(=O)C=C(c3cccc(NC(C)=O)c3)C2)cc1	0	?	0	0	0	0
CCOC(=O)C[C@H]1c2cc(C(F)(F)F)ccc2S(=O)(=O)N1Cc1ccccc1	10.3µM!	0	0	0	0	0
CC1OC(C2CCCCC2)Cc2[nH]c(=S)[nH]c(=O)c21 (centres undefined)	?	0	0	-	0	-
O=C(Nc1ccc(Br)cc1)c1cc(-c2ccncc2)nc2ccccc12	0	?	0	16µM	0	?
COc1cccc(CN(C)C(c2ccccc2)c2ccccc2)c1OC	0	0	-51	0	0	?
CC(C)Cn1nc(C(=O)NCc2ccccc2CN2CCCC2)c2ccccc2c1=O	5.8µM	0	0	0	0	0
Cc1ccc(C(NC(=O)NCCCN2CCOCC2)=C(Cl)Cl)cc1F	?	?	-75	?	0	?
O=C1CCCC2=C1C1(CCCOC1)N=C(Nc1nc3ccccc3o1)N2 (centres undefined)	?	0	-	-	-	-
CCn1nc(C)c2c(-c3ccccc3)cc(=O)n(C(C)C(=O)NCCc3ccc(Cl)cc3)c21 (centres undefined)	0	0	-	-	0	-
Cc1[nH]c2ccc(C(=O)NC3CCCC3)cc2c1C	0	0	0	2.59µM	0	0
